# LmPK inhibitor: LmPK (Leishmania mexicana) enzyme inhibition. Q27686. purified LmPK, Kinase-Glo ATP luminescence, 1 h. Potency, µM (series often up to 57.5 µM), usual class: inhibitors. 290,000 tested, 0.37% active
#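 Kinase-Glo luminescence read after 1 h RT reaction of 0.1 nM LmPK with 0.5 mM PEP and 0.1 mM ADP. Activity scaled between uninhibited and enzyme-free controls.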
# Tb PYK inh: inhibitors of Trypanosoma brucei pyruvate kinase | 410,000 tested, 0.12% active | TbPYK enzyme, Kinase-Glo Plus ATP luminescence, 45 min | AID 624173 | Potency, µM (titrated, usually from 76.8 µM), most hits filed as inhibitors; note: nearly all actives have a fitted effect of over 50% in size
#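 Luminescence from Kinase-Glo Plus, added after a 45-minute room-temperature reaction, served as the end-point read-out. The enzyme and substrate were preincubated with compound before ADP (130 uM final) initiated turnover. Concentration-effect curves came from normalized qHTS data.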
# Shiga toxin inh: inhibitors of Shiga toxin in Vero cells; Vero cells, Shiga toxin protein synthesis inhibition reporter; inhibition, % at 38.7 µM; 290,000 tested, 9.2% active; AID 2315; in the data active = inhibition mostly above about 28%, no sharp cut-off; inactive = mostly below about 43%
# RE007 growth inh: less growth of the S. pombe RE007 Vpr strain; S. pombe RE007 Vpr strain, BacTiter-Glo ATP luminescence, 24 h; Potency, µM (top dose mostly 92.2 µM), most hits filed as inhibitors; 360,000 tested, 0.21% active; AID 651644; active = well fitted falling curve with a large enough effect; inconclusive = small, poorly fitted or top-dose-only effect; inactive = no such curve, though single readings can be large or run the other way; note: nearly all actives have a fitted effect of over 50% in size
#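 Fission yeast RE007 carrying one integrated HIV-1 vpr copy, seeded at OD 0.01 in PMG+AL medium with 23 nL pinned compound. Grown 24 h at 30 degrees; viability read by BacTiter-Glo luminescence after 5 min.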
# Giardia FBPA inh: blocks Giardia fructose-bisphosphate aldolase activity; A8B2U2; purified Giardia FBPA; Potency, µM (titrated, usually from 59.6 µM), most hits filed as inhibitors; 290,000 tested, 0.71% active; note: nearly all actives have a fitted effect of over 55% in size
# Target sequence (A8B2U2 whole entry, looked up): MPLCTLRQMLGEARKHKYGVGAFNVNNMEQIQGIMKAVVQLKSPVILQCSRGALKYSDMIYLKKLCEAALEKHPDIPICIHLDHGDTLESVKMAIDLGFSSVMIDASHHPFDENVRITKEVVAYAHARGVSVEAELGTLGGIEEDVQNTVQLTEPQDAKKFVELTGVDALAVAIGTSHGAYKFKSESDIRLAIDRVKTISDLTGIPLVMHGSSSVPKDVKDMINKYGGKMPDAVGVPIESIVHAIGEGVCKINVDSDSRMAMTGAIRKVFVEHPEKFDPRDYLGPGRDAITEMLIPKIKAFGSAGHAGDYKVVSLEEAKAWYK
#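 40 nM FBPA preincubated 10 min at RT with compound (up to 57.5 uM final), then substrate plus GAPDH/TPI/NAD/arsenate coupling and diaphorase/resazurin added. Fluorescence read after 20 min at RT, 525/598 nm.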
# CHX counter: affects cycloheximide protein synthesis inhibition readout, counter-screen; cell reporter, cycloheximide protein synthesis inhibition counterscreen; max response, %; 300,000 tested, 12% active; AID 2314; in the data active = max response mostly above about 13%, no sharp cut-off; inactive = mostly below about 14%; note: read at 38.3 µM for the half of the compounds with a filed dose
# A number is an active result; 0 = inactive; ? = inconclusive; - = no result shown; [ ] = dose if it differs, or a comment. This is one part of a sample in which hits are shown more often than they occur. Unless noted, calls come from the whole dose curve; as a rule, active = well fitted curve in the direction sought with a large enough effect; inconclusive = small, poorly fitted or top-dose-only effect, or another doubt; inactive = no such curve, though single readings can be large; an effect the other way counts as inactive or inconclusive.
SMILES,LmPK inhibitor,Tb PYK inh,Shiga toxin inh,RE007 growth inh,Giardia FBPA inh,CHX counter
Cc1cc(=O)oc2cc(NC(=O)c3cccc(S(=O)(=O)N(C)C)c3)ccc12,0,0,66,0,0,28
Cc1ccc(NC(=O)c2cc(S(=O)(=O)N3CCc4ccccc43)cn2C)c(Cl)c1,-,0,-,-,-,-
CCC(=O)C1CCCN(C(=O)CCc2nnc(-c3ccc(C(C)=O)s3)o2)C1 (configuration not stated),0,0,97.7,0,0,40.4
COc1ccc2cnn(CCOc3cc(C)ccc3C(C)C)c(=O)c2c1OC,0,0,0,0,0,0
COc1ccc(C2=NN(S(C)(=O)=O)C(c3cccs3)C2)cc1 (configuration not stated),?,0,60,0,0,41
CC(C)CNC(=O)C1(C)CCCN1C(=O)c1cccnc1Oc1ccccc1 (configuration not stated),-,0,-,0,-,-
CC(=O)Nc1ccc(C(=O)NCCc2ccccc2)cc1,0,0,62,0,0,60
Cn1cccc1C(=O)NC(=O)COC(=O)c1ccccc1O,0,0,0,0,0,17
CCOCCC(=O)Nc1ccc2c(c1)c(=O)n(C)n2CC=C(C)C,-,0,-,0[18.4 µM],-,-
CCn1c(=O)cc(SCC(=O)NCc2ccc(F)cc2Cl)c2ccccc21,-,0,-,-,-,-
S=c1[nH]nc(-c2ccco2)n1-c1ccccc1Cl,?,?,67,0,0,33
CC(=O)Nc1cccc(-c2nc3ccccc3s2)c1,0,0,97.9,0,0,35.6
NC(=O)N/N=C/c1cc(Br)ccc1OCC(=O)NCc1ccccc1,0,0,0,0,0,0
CN(C)c1ccc(/C=C/C(=O)c2ccc(O)cc2)cc1,-,0,-,0,-,-
O=C(COc1ccccc1)NC(=S)N1CCc2ccccc21,0,0,38.5,0,0,39.6
O=C(Nc1ccccc1-c1ccccc1)c1cnccn1,0,0,0,0,0,14.4
O=C(CC1Sc2ncnn2C1=O)Nc1ccc(Cl)cc1 (configuration not stated),0,0,0,0,?,0
COc1ccc(OC)c(N(CCN2C(=O)c3ccccc3C2=O)C(=O)C2CCC(=O)C2C)c1 (configuration not stated),-,0,-,0,-,-
O=C(N/N=C/c1cccn1-c1cccc(C(=O)O)c1)Nc1ccccc1,0,0,52,0,0,31
CC(=O)c1ccc(OCCCC(=O)NCCc2ccc(C(F)(F)F)cc2)cc1,0,0,0,0,0,0
O=c1c(N2CCc3ccccc3C2)csc2ccc(Cl)cc12,-,0,-,-,-,-
CC(C)(C)Nc1nc(C#N)nc(Nc2ccccc2)n1,-,-,-,-,0,-
CO[C@@H]1COC(=O)[C@H](C)NC(=O)C/C=C\[C@@H](C)[C@@H](NS(=O)(=O)c2ccc(C)cc2)COC(=O)C/C=C\[C@@H]1C,-,-,-,-,0[12.9 µM],-
Cc1cccn2c(=O)c3cc(S(=O)(=O)c4ccccc4)c(=N)n(CC4CCCO4)c3nc12 (configuration not stated),0,0,0,0,0,0
Cc1ccc(-c2nc3ccccc3s2)cc1NC(=S)NC(=O)c1cccc2ccccc12,0,0,80,0,0,35
SMILES,LmPK inhibitor,Tb PYK inh,Shiga toxin inh,RE007 growth inh,Giardia FBPA inh,CHX counter
Cc1cc(N2CCCC2)nc(SCC(=O)c2ccccc2)n1,0,0,0,0,0,0
CCOc1ccc2c(c1)n([O-])c1c([n+]2=O)CCCC1,0,0,0,0,14µM,0
O=C(Nc1ccc(Nc2ccccc2)cc1)c1ccco1,0,0,139.0,?,0,49.1
O=C(N/N=C/c1cc([N+](=O)[O-])ccc1O)Nc1ccccc1,0,0,0,0,0,0
CC(C)c1ccc(NC(=O)c2cc([N+](=O)[O-])ccc2N2CCOCC2)cc1,0,0,0,0,-,0
O=C(CSC1=NCCS1)Nc1nc2ccccc2s1,0,0,81,0,0,28
N#C/C(=C\C=C\c1ccccc1)C(=O)N1CCCC1,0,0,70,0,0,22
COc1ccc2c(c1)CCc1c(C(=O)Nc3cc(OC)c(Cl)cc3OC)noc1-2,-,0,-,-,-,-
Cc1ccn2cc(-c3cccc(NS(C)(=O)=O)c3)nc2c1,0,0,59,0,0,60
COCCn1c(SCC(=O)N2CCCC2)nnc1C(C)C,0,0,0,0,0,0
O=C(CCc1nnc(CCCCc2ccccc2)o1)NCCn1cccn1,0,0,0,0,0,0
COc1ccc(CNc2nc3ccc(C)cc3s2)c(OC)c1OC,0,0,41,?,0,15
COc1cc(/C=N/NC(=O)c2ccncc2)ccc1OCC(=O)Nc1ccccc1,0,0,56,0,0,30
CN(C)c1cccc(C(=O)Nc2cccc(S(=O)(=O)NC3=NCCC3)c2)c1,0,0,70,0,-,33
O=C(NNc1ccccn1)c1ccccc1CC[N+](=O)[O-],0,0,0,0,0,14
O=C(O/N=C1/CCSc2ccccc21)c1ccccc1,?,0,40,?,0,39
Cn1c(CCNC(=O)c2ccccc2)nc2cc(NC(=O)c3ccco3)ccc21,0,0,0,0,0,0
CCCN(C)C1CN(Cc2cn(Cc3ccccc3)nn2)S(=O)(=O)C1 (configuration not stated),-,0,-,0,-,-
CN1OC[C@@H]2CN(C(=S)NCCc3ccccc3)[C@H](c3ccc(-n4ccnc4)cc3)C[C@@H]21,-,0,-,0,-,-
CCc1cc(=O)n2c([nH]c3ccccc32)c1C#N,0,0,42,0,0,44
COc1ccc(-c2noc(COc3ccc4ccccc4c3Br)n2)cc1OC,0,0,0,0,0,0
Cc1cc2c(cc1C)-c1nnnn1C(C)(C)C2,0,0,59,0,0,0
Cc1ccnc(NC(=O)c2cccc(NC(=O)c3ccccc3C)c2)c1,0,0,0,0,0,0
O=C(Nc1cccnc1)c1sc(Nc2ccccc2)nc1-c1ccccc1,0,0,0,0,0,0
Cc1c(C(=O)N(C)CCn2ccnc2C)oc2c(F)cccc12,0,0,0,0,0,0
SMILES,LmPK inhibitor,Tb PYK inh,Shiga toxin inh,RE007 growth inh,Giardia FBPA inh,CHX counter
O=C1C(Nc2cccc(O)c2)=C(N2CCCCC2)C(=O)c2ccccc21,0,0,51,0,?,35
COc1ccc2c(c1)CC/C(=C/c1cc(OC)c(OC)c(OC)c1)C2=O,0,0,0,0,0,0
CCn1ccc(C(=O)Nc2ccccc2SC)n1,0,0,88,0,0,33
CC(COc1ccccc1)NN (configuration not stated),-,0,-,-,-,-
Cc1cc(=O)[nH]c(N/N=C/c2c(F)c(F)c(F)c(F)c2F)n1,0,0,0,0,0,0
CC(C)CCNC(=S)Nc1ccc(Br)cc1,0,0,48,0,0,30
CC[N+]1(CC)CCC(=C(c2ccccc2)c2ccccc2)C1C (configuration not stated),-,0,-,-,-,-
CCCSCCCNC(=O)c1ccc(NC(=O)C2=CSCCO2)cc1,0,0,67,0,-,0
Cc1cccnc1Nc1nc(-c2ccccc2)cs1,0,0,104,?,0,67

# Screens as filed in PubChem.
